# From the supplement of paper PMC10037445
# Values joined by “and” are separate entries in the source; they are usually repeats but may differ in a detail not shown here. Equal entries are not always repeated. In all, about 2,900 compounds were measured (“NF-kB SEAP reporter activity, fold change vs agonist alone”: median about 0.99, highest 2% from about 2.6 on). The entries come from a sample that favours the highest values as a whole.
# Legend:
# RAW-Dual [1] = assay: NF-kB SEAP reporter activity, fold change vs agonist alone; cytotoxicity flag (confluency mask): not cytotoxic; higher = enhanced NF-kB activity
# Method in brief: (§1)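 Library stock was pin-tooled at 50 nL into 384-well plates of RAW-Dual macrophages (50,000 cells/well, DMEM), followed 1 h later by a PRR agonist, and the cells were kept at 37 °C, 5% CO2. Supernatant collected after 20 hours was read for IRF by QuantiLuc luminescence and for NF-κB by QuantiBlue absorbance at 620 nm. Reporter activity is fold change over agonist-alone wells, and a well counted as cytotoxic when its IncuCyte confluency was below 70% of agonist controls in both mask sets.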
# RAW-Dual [2] = assay: NF-kB SEAP reporter activity, fold change vs agonist alone; higher = enhanced NF-kB activity; conditions: library stock concentration (final ~1000-fold dilution): 10 mM
# Method in brief: as §1
# RAW-Dual [3] = assay: NF-kB SEAP reporter activity, fold change vs agonist alone; cytotoxicity flag (confluency mask): cytotoxic (confluency <70% of control); higher = enhanced NF-kB activity
# Method in brief: as §1
# [4] = agonist: ODN 1826 (TLR9) 0.5 ug/mL
# [5] = agonist: Pam2CSK4 (TLR2/6) 0.1 ug/mL
# [6] = agonist: Pam3CSK4 (TLR2/1) 0.1 ug/mL
# [7] = cytotoxicity flag (confluency mask): not cytotoxic, agonist: Imiquimod (TLR7) […]
# [8] = cytotoxicity flag (confluency mask): not cytotoxic, agonist: MPLA (TLR4) […]
smiles,measurement,setting,value
O=C1C2C3CCC(C3)C2C(=O)N1CC1CCCCC1CN1CCN(c2nsc3ccccc23)CC1 (stereo not drawn) (library stock concentration (final ~1000-fold dilution): 10 mM),NF-kB SEAP reporter activity,RAW-Dual [1]; agonist: LPS (TLR4) 0.1 ug/mL,0.728
same,NF-kB SEAP reporter activity,RAW-Dual [1]; [4],0.931
same,NF-kB SEAP reporter activity,RAW-Dual [1]; [5],0.983
same,NF-kB SEAP reporter activity,RAW-Dual [1]; [6],1.07
O=C1C2C3CCC(C3)C2C(=O)N1CC1CCCCC1CN1CCN(c2nsc3ccccc23)CC1 (stereo not drawn),NF-kB SEAP reporter activity,RAW-Dual [2]; [7],0.878
same,NF-kB SEAP reporter activity,RAW-Dual [2]; [8],1.06
Cl.Nc1ccc(Cl)cc1C(=O)C(F)(F)F,NF-kB SEAP reporter activity,RAW-Dual [2]; [8],1.24
O=C(Nc1cc(C(F)(F)F)ccc1N1CCCCC1)c1ccncc1 (library stock concentration (final ~1000-fold dilution): 10 mM),NF-kB SEAP reporter activity,RAW-Dual [1]; agonist: LPS (TLR4) 0.1 ug/mL,0.802
same,NF-kB SEAP reporter activity,RAW-Dual [1]; [4],0.875
same,NF-kB SEAP reporter activity,RAW-Dual [1]; [5],0.764
same,NF-kB SEAP reporter activity,RAW-Dual [1]; [6],0.771
Cl.NCCOc1ccc(Cl)cc1C(=O)Nc1ccc([N+](=O)[O-])cc1Cl,NF-kB SEAP reporter activity,RAW-Dual [2]; [7],1.31
same,NF-kB SEAP reporter activity,RAW-Dual [2]; [8],0.949
O=C(Nc1cc(C(F)(F)F)cc(C(F)(F)F)c1)c1cc(Cl)ccc1O (library stock concentration (final ~1000-fold dilution): 10 mM),NF-kB SEAP reporter activity,RAW-Dual [3]; agonist: LPS (TLR4) 0.1 ug/mL,4.53 and 3.94
same,NF-kB SEAP reporter activity,RAW-Dual [3]; [4],1.84 and 1.74
same,NF-kB SEAP reporter activity,RAW-Dual [3]; [5],1.25 and 1.03
same,NF-kB SEAP reporter activity,RAW-Dual [3]; [6],1.99 and 1.13
O=C(Nc1cc(C(F)(F)F)ccc1C(F)(F)F)c1cc(Br)ccc1O (library stock concentration (final ~1000-fold dilution): 10 mM),NF-kB SEAP reporter activity,RAW-Dual [3]; agonist: LPS (TLR4) 0.1 ug/mL,2.68
same,NF-kB SEAP reporter activity,RAW-Dual [3]; [4],1.82
same,NF-kB SEAP reporter activity,RAW-Dual [3]; [5],0.573
same,NF-kB SEAP reporter activity,RAW-Dual [3]; [6],0.839
CC(ONC(=O)c1cc(C(F)(F)F)cc(C(F)(F)F)c1)C(=O)Nc1ccc(Cl)cc1 (stereo not drawn) (library stock concentration (final ~1000-fold dilution): 10 mM),NF-kB SEAP reporter activity,RAW-Dual [1]; agonist: LPS (TLR4) 0.1 ug/mL,1.45
same,NF-kB SEAP reporter activity,RAW-Dual [1]; [4],0.913
same,NF-kB SEAP reporter activity,RAW-Dual [1]; [5],0.239
same,NF-kB SEAP reporter activity,RAW-Dual [1]; [6],0.6
Cl.NCCOc1ccc(Cl)cc1C(=O)Nc1ccc([N+](=O)[O-])cc1Cl (library stock concentration (final ~1000-fold dilution): 10 mM),NF-kB SEAP reporter activity,RAW-Dual [1]; agonist: LPS (TLR4) 0.1 ug/mL,1.29
same,NF-kB SEAP reporter activity,RAW-Dual [1]; [4],0.59
same,NF-kB SEAP reporter activity,RAW-Dual [1]; [5],0.918
same,NF-kB SEAP reporter activity,RAW-Dual [1]; [6],0.91
O=C(Nc1cc(C(F)(F)F)ccc1C(F)(F)F)c1cc(Br)ccc1O,NF-kB SEAP reporter activity,"RAW-Dual [2]; cytotoxicity flag (confluency mask): cytotoxic (confluency <70% of control), agonist: Imiquimod (TLR7) […]",0.255
same,NF-kB SEAP reporter activity,"RAW-Dual [2]; cytotoxicity flag (confluency mask): cytotoxic (confluency <70% of control), agonist: MPLA (TLR4) […]",2.3
Cl.Nc1ccc(Cl)cc1C(=O)C(F)(F)F (library stock concentration (final ~1000-fold dilution): 10 mM),NF-kB SEAP reporter activity,RAW-Dual [1]; agonist: LPS (TLR4) 0.1 ug/mL,1.2
same,NF-kB SEAP reporter activity,RAW-Dual [1]; [4],1.04
same,NF-kB SEAP reporter activity,RAW-Dual [1]; [5],1.01
same,NF-kB SEAP reporter activity,RAW-Dual [1]; [6],0.971
Cc1oncc1C(=O)Nc1ccc(C(F)(F)F)cc1,NF-kB SEAP reporter activity,RAW-Dual [2]; [7],1.24
same,NF-kB SEAP reporter activity,RAW-Dual [2]; [8],1.15
O=C(Nc1ccc([N+](=O)[O-])cc1Cl)c1cc(Cl)ccc1O,NF-kB SEAP reporter activity,RAW-Dual [2]; [7],1
same,NF-kB SEAP reporter activity,RAW-Dual [2]; [8],1.05
Cc1oncc1C(=O)Nc1ccc(C(F)(F)F)cc1 (library stock concentration (final ~1000-fold dilution): 10 mM),NF-kB SEAP reporter activity,RAW-Dual [1]; agonist: LPS (TLR4) 0.1 ug/mL,0.926
same,NF-kB SEAP reporter activity,RAW-Dual [1]; [4],1.24
same,NF-kB SEAP reporter activity,RAW-Dual [1]; [5],0.908
same,NF-kB SEAP reporter activity,RAW-Dual [1]; [6],1.07
O=C(Nc1ccc([N+](=O)[O-])cc1Cl)c1cc(Cl)ccc1O (library stock concentration (final ~1000-fold dilution): 10 mM),NF-kB SEAP reporter activity,RAW-Dual [1]; agonist: LPS (TLR4) 0.1 ug/mL,6.96
same,NF-kB SEAP reporter activity,RAW-Dual [1]; [4],0.713
same,NF-kB SEAP reporter activity,RAW-Dual [1]; [5],0.379
same,NF-kB SEAP reporter activity,RAW-Dual [1]; [6],0.527
O=C(Nc1cc(C(F)(F)F)ccc1N1CCCCC1)c1ccncc1,NF-kB SEAP reporter activity,RAW-Dual [2]; [7],0.957
same,NF-kB SEAP reporter activity,RAW-Dual [2]; [8],1.01
O=C(Nc1ccncc1)c1cc([N+](=O)[O-])ccc1Cl (library stock concentration (final ~1000-fold dilution): 10 mM),NF-kB SEAP reporter activity,RAW-Dual [1]; agonist: LPS (TLR4) 0.1 ug/mL,0.801
same,NF-kB SEAP reporter activity,RAW-Dual [1]; [4],0.584
same,NF-kB SEAP reporter activity,RAW-Dual [1]; [5],0.853
same,NF-kB SEAP reporter activity,RAW-Dual [1]; [6],0.69
